hgDAF-12 ag – activates the H. glycines DAF-12 receptor ligand-binding domain; 370,000 tested, 1.8% active; AID 687014; HEK293 GAL4-hgDAF12 UAS-luciferase reporter, agonist luminescence; normalized to butyrate control; activation, % at 6.8 µM;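 active = activation above a cutoff set at the mean of all screened compounds plus 3 SD, cut at about 10% in these data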
DAX1 inh-1 – inhibits human nuclear receptor DAX1; P51843; AID 504766; inhibition, % at 6.75 µM; 340,000 tested, 0.99% active; HEK293 Gal4-DAX1 luciferase reporter, luminescence;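 active = inhibition above the mean over all tested compounds plus 3 SD, cut at about 4.2% in these data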;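 note: inhibition shows as a rise in luminescence from relieved DAX1 repression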
Target sequence (P51843 207-470 limits assumed): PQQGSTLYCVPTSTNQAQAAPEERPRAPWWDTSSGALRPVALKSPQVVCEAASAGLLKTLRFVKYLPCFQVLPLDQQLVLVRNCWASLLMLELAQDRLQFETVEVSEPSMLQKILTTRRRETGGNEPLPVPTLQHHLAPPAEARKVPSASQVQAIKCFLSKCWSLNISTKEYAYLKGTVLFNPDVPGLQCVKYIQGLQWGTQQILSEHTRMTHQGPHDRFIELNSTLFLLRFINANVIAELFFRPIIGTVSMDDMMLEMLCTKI
PolyA inhibitor – yeast polyadenylation inhibition | S. cerevisiae SKY197-pL101 polyadenylation reporter, beta-gal luminescence; efflux-impaired pdr1/pdr3 knockout yeast; score 100 = 6 SD above DMSO | activity score, % at 12 µM | 300,000 tested, 0.02% active | AID 1875;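 active = lowest replicate activity score at least 50, where 100 means six control SD above control mean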;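 note: yeast exposed to compound for 9 h at 30 °C; higher score means more reporter readthrough which indicates perturbed polyadenylation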
ssDAF12 agonist – S. stercoralis DAF-12 activation, primary screen | activation, % at 6.8 µM | HEK293 ssDAF-12/GRIP1 lit1-tk-luc reporter, luminescence; % of 3 µM dafachronic acid response | 370,000 tested, 1% active;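 active = activation above the mean over all tested compounds plus 3 SD, cut at about 0.9% in these data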
DAX1 inh-2 – blocks DAX1 repression of SF-1 activated StAR promoter; HEK293T StAR-luciferase reporter, SF-1/DAX-1 repression relief; inhibition, % at 6.8 µM; 370,000 tested, 1.1% active;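 active = inhibition above the mean over all tested compounds plus 3 SD, cut at about 3.6% in these data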;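 note: higher inhibition means more luminescence from relief of DAX-1 repression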
hcDAF12 agonist – activators of H. contortus DAF-12 nuclear receptor; HEK293 hcDAF-12 lit1-tk-luc reporter, luminescence; 0% DMSO, 100% Δ7-dafachronic acid; activation, % at 6.8 µM; 370,000 tested, 1.4% active; AID 652067;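 active = activation above the mean of all tested compounds plus 3 SD, cut at about 5.5% in these data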
Hits are given with their value; 0 = inactive; ? = inconclusive; - = no result given. Sampled rows, rich in hits. Any-hit rate of the full collection: about 4.1%.

SMILES	hgDAF-12 ag	DAX1 inh-1	PolyA inhibitor	ssDAF12 agonist	DAX1 inh-2	hcDAF12 agonist
c1cncc(-c2csc(-c3cccnc3)n2)c1	0	4.7	0	0	0	0
CC(C)(C)c1ccc(S(=O)(=O)N2CC(C(=O)O)Oc3ccc(Cl)cc32)cc1 (stereo not drawn)	0	0	0	0	0	0
Cn1c(=O)c2c(nc(NCC(O)CO)n2CCc2ccccc2)n(C)c1=O (stereo not drawn)	0	5.4	0	0	0	0
O=C(O)c1ccc2c3c(cccc13)C(=O)N(c1cccc3ccccc13)C2=O	0	4.5	0	0	0	0
C=CCNC(=O)c1ccc(CSc2nc3ccccc3s2)cc1	0	0	0	0	0	5.7
O=C(COc1ccccc1Br)NC1CC1	0	0	0	0	0	0
COc1ccc(OC)c(-c2nnc(SCC(=O)N3CCOCC3)o2)c1	0	0	0	0	0	0
CC(C)(C)c1nnc(NC(=O)c2ccc3c(c2)OCO3)s1	0	0	0	0	0	0
O=C(N/N=C/c1ccc([N+](=O)[O-])cc1)c1cc(C2CC2)[nH]n1	0	0	0	0	0	0
CC(OC(=O)C1CC(=O)N(Cc2ccco2)C1)C(=O)Nc1cccc(C#N)c1 (stereo not drawn)	0	0	-	0	0	0
COc1cccc(/C=N/NC(=O)c2c(C)nc3ccc(Br)cn23)c1	0	6.4	0	0	0	0
C/C(=N\OC(=O)c1ccc(Br)cc1)c1ccccn1	0	0	0	0.9	0	0
O=C(NCc1ccc(F)cc1)c1c2c(nc3ccccc13)CCN(Cc1ccccc1)C2	0	4.8	0	0	0	0
Cn1cc(C(=O)N2CCc3ccccc32)cn1	0	0	0	1.2	0	6.5
C[C@H](CO)N1C[C@H](C)[C@@H](CN(C)C(=O)Nc2ccc3c(c2)OCO3)Oc2c(NC(=O)Nc3ccc(C(F)(F)F)cc3)cccc2C1=O	0	0	-	0	0	0
NC(=O)c1c(NC(=O)c2cccnc2)sc2c1CCCCC2	0	0	0	0	0	0
Cc1cc(N2CCCCC2C)nc(-c2ccccc2O)n1 (stereo not drawn)	0	4.4	0	0	0	0
COc1ccc(C(=O)Oc2ccc(/C=N/Nc3ccc(Cl)c(C(=O)O)c3)cc2OC)cc1	0	0	0	0	0	0
C[C@@H]1COc2cc(N3CCOCC3)ccc2S(=O)(=O)N1	0	-	-	0	0	0
CCN(CC)C(=O)C1=C(C)N(Cc2ccc(OC)cc2)C(=O)C(CC(=O)NC2CCCC2)C1 (stereo not drawn)	0	0	-	0	0	0
c1ccc(-c2nc(NCc3cccnc3)c3ccccc3n2)cc1	-	0	0	-	-	-
O=C(Nc1ccc(NC(=O)c2ccc(Cl)cc2Cl)cc1)c1cccs1	0	0	0	0	0	0
CS(=O)(=O)c1ccccc1C(=O)Nc1cc2c(cc1C(=O)O)OCCCO2	0	5.8	0	0	0	0
CCC(=O)Nc1ccc(-c2csc(NNC(C)=O)n2)cc1	0	0	0	0.9	0	0
Cc1ccc(-c2nc(C)c(C(=O)O)s2)cc1	10.8	0	0	0	0	0
SMILES	hgDAF-12 ag	DAX1 inh-1	PolyA inhibitor	ssDAF12 agonist	DAX1 inh-2	hcDAF12 agonist
CC(C)c1ccc(OCC(=O)N2CCCCCC2)c(Br)c1	11	0	0	0	0	0
CCN(Cc1cc(=O)[nH]c2ccccc12)C(=O)C(C)C	0	0	0	0.9	0	0
CCc1ccc(NC(=O)c2cccc(C(=O)Nc3ccc(CC)cc3)n2)cc1	0	0	0	0	0	0
CCN1Cc2c(/C=C/c3ccccc3)nc3ccc(OC)cc3c2N(c2cccc(Cl)c2)C1	0	0	0	0	0	5.7
O=C(Nc1ccc(OCc2ccccc2)cc1)c1cccs1	0	5.1	0	0	0	0
O=C(c1cnn(-c2ccccc2)c1)c1cc(F)ccc1O	0	0	0	0	0	0
N#C/C(=C\c1ccc[nH]1)C(=O)Nc1ccccc1[N+](=O)[O-]	0	0	0	0	0	0
COc1cc(-n2c(=O)c3ccccc3n(CC(=O)c3ccc(Br)cc3)c2=O)cc(OC)c1OC	0	5.4	0	0	0	0
CCCCN1C(=O)CCC(C(=O)O)C1c1ccc([N+](=O)[O-])cc1 (stereo not drawn)	0	0	0	0	0	0
C[C@@H]1COc2cc(NCCCN3CCOCC3)ccc2S(=O)(=O)N1	0	-	-	0	0	0
Cc1cccc(/N=C/c2sc3ccccc3c2O)n1	0	0	0	0	0	0
O=C1N=c2ccccc2=C1c1sc(=S)n(NC(=O)c2ccccc2)c1O	0	0	0	1.0	0	0
CCCc1nc2c(c(=O)c3ccccc3n2C)c(=O)n1-c1ccc(F)cc1	0	0	0	0	0	0
COc1ccc(-c2ccc3c(n2)CCCN3S(=O)(=O)c2ccc(C#N)cc2)cc1	0	-	-	0	0	0
Fc1ccccc1CSc1nnc(-c2cccs2)o1	11	0	0	0	3.7	0
CC1(C)Cc2cccc(OCC(=O)OCC(=O)Nc3ccc(S(N)(=O)=O)cc3)c2O1	0	0	-	0	0	0
CC1(C)CC(=O)c2sc(NC(=O)C3COc4ccccc4O3)nc2C1 (stereo not drawn)	0	0	0	1.6	0	0
O=C1CCCCC1Sc1nnc(Nc2ccccc2)s1 (stereo not drawn)	10.7	0	0	0	0	0
CN(Cc1ccc(Cl)cc1)C(=O)c1ccc2ccccc2n1	0	0	0	0	0	0
C[C@H](O)[C@@H]1C(=O)N2CCc3c([nH]c4cccc(-c5ccccc5)c34)[C@@H]2C[C@@H]1N(C)C(=O)OCc1ccccc1	0	-	-	0	0	0
COC(=O)C1=C(C)N(Cc2cccc(C(F)(F)F)c2)C(=NCc2ccc(OC)cc2)NC1c1cccc(F)c1 (stereo not drawn)	0	-	-	0	0	0
O=C(Cn1c(-c2cncs2)nc2ccccc21)N1CCOCC1	0	-	-	0	0	0
O=C1CSC(c2cccnc2)N1CC1CC1 (stereo not drawn)	0	4.8	0	0	0	0
Clc1ccc(-c2nc3c4ccccc4ccn3c2Cc2ccccc2)cc1	0	0	-	0	0	0
O=C(CSc1nnnn1C1CCCC1)NCCc1ccccc1	0	5.3	0	0	0	0
CCOC(=O)N1CCN(c2ncnc3c2cnn3-c2ccc(OC)cc2)CC1	0	0	0	0	0	0
N#Cc1cc2cc3c(cc2nc1N1CCCCC1)OCCO3	0	0	0	0	0	6.2
Nc1c(C(=O)Nc2ccc3c(c2)OCCO3)nnn1Cc1ccc(F)cc1	0	0	?	0	4.2	0
CC1(c2nnnn2Cc2ccccc2)CSCC(=O)N1Cc1cccs1 (stereo not drawn)	0	-	-	0	0	0
O=[N+]([O-])c1ccc2cn(-c3ccccc3)nc2c1	13.2	0	0	1.1	0	6.0

Assay outcomes (PubChem BioAssay)
